Bioassay records deposited in PubChem by National Center for Advancing Translational Sciences (NCATS).
Sampled rows, rich in hits. Any-hit rate of the full collection: about 11%.
BAZ2B inh – blocks human BAZ2B | Q9UIF8 | AlphaScreen BAZ2B-H3K14Ac peptide displacement | Potency, µM (top dose mostly 114 µM), without a hit: at the highest dose activity change, negative = inhibition, actives largely listed as inhibitors | hit rate 4.4% among 360,000 | AID 504333; further: potency means the concentration at half of the fitted maximal effect; on the % scale 0 is the no-effect control and ±100 the full control effect; nearly all actives have a fitted effect of over 60% in size
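In this displacement format the biotinylated H3(5-23) peptide acetylated at Lys14 serves as ligand at 50 nM, with BAZ2B at 50 nM in PBS pH 7.4 containing 0.01% Tween-20. Donor and acceptor beads are 10 ug/mL final.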
L3MBTL1 inh – blocks human L3MBTL1. Q9Y468. AlphaScreen L3MBTL1–H3K9me1 peptide binding. hit rate 0.66% among 230,000. Potency, µM (highest dose often 57.1 µM), inactives show at the highest dose activity, negative = inhibition, usual class: inhibitors; further: potency means the concentration at half of the fitted maximal effect; on the % scale 0 is the no-effect control and ±100 the full control effect; nearly all actives have a fitted effect of over 60% in size
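L3MBTL1 50 nM + b-AHA-H3(1-15)K9me1 75 nM, 30 min RT; compound added, 30 min RT; streptavidin donor/Ni-chelate acceptor beads 10 ug/mL each final, 30 min RT dark; AlphaScreen read.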
JMJD2A Tudor – JMJD2A Tudor domain (human) inhibition; hit rate 4.4% among 390,000; O75164; AID 504339; Potency, µM (highest dose often 114 µM), for the others: at the top dose activity change, negative = inhibition, usual class: inhibitors; AlphaScreen JMJD2A-Tudor / H3K4me3 peptide binding; further: potency means the concentration at half of the fitted maximal effect; on the % scale 0 is the no-effect control and ±100 the full control effect; nearly all actives have a fitted effect of over 50% in size
G9a inh-1 – inhibitors of human histone lysine methyltransferase G9a; AID 504332; Q96KQ7; Potency, µM (series often up to 102 µM), for the others: top-dose activity, negative = inhibition, actives largely listed as inhibitors; G9a H3K9 monomethylation, AlphaScreen, 2 h; hit rate 8.8% among 350,000; further: potency means the concentration at half of the fitted maximal effect; on the % scale 0 is the no-effect control and ±100 the full control effect; nearly all actives have a fitted effect of over 75% in size
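Enzyme 20 nM + cpd, 15 min RT; add b-H3K9 pep 500 nM / SAM 20 uM; 2 h RT; anti-H3K9me1 Ab 0.5 ug/mL + SA donor / anti-rabbit acceptor beads 20 ug/mL each, 10 min; AlphaScreen read.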
HP1b binding inh – HP1-beta chromodomain-methylated histone interaction inhibition; AID 540317; AlphaScreen HP1-beta / biotin-H3K9me3 peptide binding; hit rate 0.56% among 390,000; Potency, µM (doses to about 114 µM), without a hit: at the highest dose activity change, negative = inhibition, hits mostly inhibitors; P83916; further: potency means the concentration at half of the fitted maximal effect; nearly all actives have a fitted effect of over 70% in size
Target sequence (P83916 whole entry, looked up): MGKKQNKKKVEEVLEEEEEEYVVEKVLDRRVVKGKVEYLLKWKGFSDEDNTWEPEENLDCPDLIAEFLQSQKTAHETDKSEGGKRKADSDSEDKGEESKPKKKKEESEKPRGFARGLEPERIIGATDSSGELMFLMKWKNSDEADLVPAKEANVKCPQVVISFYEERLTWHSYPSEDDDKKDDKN
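AlphaScreen: HP1-beta (50 nM) preformed 30 min with biotin-H3(1-18)K9me3 peptide (50 nM) in PBS pH 7.4, 0.01% Tween-20. Compound added for 30 min at RT, then streptavidin donor/nickel chelate acceptor beads (10 ug/mL) for 30 min.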
JMJD2E inh – confirmation of inhibitors of human JMJD2E demethylase; hit rate 93% among 140; Potency, µM (doses to about 56.8 µM), for the others: at the top dose activity change, negative = inhibition, actives largely listed as inhibitors; shares compounds with JMJD2A Tudor; Recombinant JMJD2E, FDH-coupled NADH fluorescence (FDH is formaldehyde dehydrogenase); AID 2677
Target sequence (B2RXH2 1-337 limits assumed): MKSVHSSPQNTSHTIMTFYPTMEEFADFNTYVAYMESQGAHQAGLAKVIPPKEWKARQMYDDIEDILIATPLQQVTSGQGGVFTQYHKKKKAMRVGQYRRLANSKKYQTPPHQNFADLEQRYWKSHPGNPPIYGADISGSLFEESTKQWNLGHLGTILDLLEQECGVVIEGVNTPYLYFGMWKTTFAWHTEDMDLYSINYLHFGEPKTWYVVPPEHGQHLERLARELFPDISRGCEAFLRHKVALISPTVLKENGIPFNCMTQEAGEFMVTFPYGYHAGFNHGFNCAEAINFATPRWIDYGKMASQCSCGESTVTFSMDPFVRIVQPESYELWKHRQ
FDH inh – blocks Pseudomonas putida formaldehyde dehydrogenase, flagging JMJD2E artifacts; shares compounds with JMJD2A Tudor; FDH enzyme assay, NADH fluorescence kinetic; Potency, µM (series often up to 56.7 µM), for the others: top-dose activity, negative = inhibition, usual class: inhibitors; hit rate 10% among 140
G9a inh-2 – inhibits human G9a histone lysine methyltransferase, hit confirmation; shares compounds with JMJD2A Tudor; G9a H3K9 monomethylation, AlphaScreen, 2 h; Potency, µM, most hits filed as inhibitors; hit rate 89% among 370; further: potency means the concentration at half of the fitted maximal effect; nearly all actives have a fitted effect of over 65% in size
* = called active by the depositor; ? = inconclusive; . = no result shown; [ ] = remark or other dose. The call rests on the fitted dose curve; in most records, active means well fitted curve in the direction sought with a large enough effect; inconclusive means small, poorly fitted or top-dose-only effect, or another doubt; inactive means no such curve, though single readings can be large; an effect the other way counts as inactive or inconclusive.

SMILES	BAZ2B inh	L3MBTL1 inh	JMJD2A Tudor	G9a inh-1	HP1b binding inh	G9a inh-2	others
COc1ccc(OC)c(NC(=O)Cn2c(=O)c3cccn3c3ccccc32)c1	-6%	.	-19%	-11%[59 µM]	0%	.
Cc1cccn2c(=O)c(C(=O)NCc3cccc(F)c3)cnc12	8%	.	-3%	37%[59 µM]	33%	.
O=C(Nc1cc(C(F)(F)F)ccc1Cl)C(NCc1ccccc1)c1ccccc1 (stereo not drawn)	17%	23%	24%	21%[59 µM]	63%	.
O=C(CC1Sc2ncnn2C1=O)Nc1ccc(Cl)cc1 (stereo not drawn)	-33%	-4%	?	2.5µM*	-19%	?	JMJD2E inh=2µM*;FDH inh=0.25µM*
Oc1ccc(NCc2ccccc2OCc2ccccc2)cc1	28µM*	?	56µM*	1.8µM*	?	5.8*
COc1ccc(N2CCN(CC(=O)Nc3cc(C)on3)CC2)cc1	20µM*	0%	2.8µM*	1.8µM*	?	1.6*
O=C(Cc1ccc(-c2ccccc2)cc1)NCCS(=O)(=O)N1CCN(c2ccccc2F)CC1	5%	.	3%	15%[59 µM]	26%[57 µM]	.
CCOCCc1nn2c(=O)cc(COC(=O)c3ccc(NC(=O)C(C)(C)C)cc3)nc2s1	-5%	.	-15%	4%[59 µM]	26%	.
CC(C(=O)NC(=O)NC1CCCCC1)N1CCN(c2ccc(O)cc2)CC1 (stereo not drawn)	?	-4%	22µM*	1.3µM*	79µM*	0.56*
Cc1nn(-c2ccccc2)c2ncc(C(=O)c3cc(Cl)ccc3O)cc12	?	-1%	?	0.79µM*	-7%	11*
CCSc1nc2c(c(-c3ccc(C)o3)c1C#N)CCCC2	10%	53%	84%	?	58%	.
CCc1cccc(C)c1NC(=O)c1cccc(N(C)C)c1	89µM*	-5%	-15%	?	9%	8.9*
Cc1ccc(C)c(S(=O)(=O)N2CCN(Cc3ccc(O)c4ncccc34)CC2)c1	.	?	-14%	-38%	32%	.	JMJD2E inh=35µM*;FDH inh=?
COc1ccc(OC)c(Nc2nc(=O)c3cccnc3s2)c1	56µM*	-24%	18µM*	0.56µM*	?	0.45*
CCn1c(SCC(=O)Nc2sc3c(c2C#N)CCCC3)nnc1-c1ccco1	5%	.	-12%	?	60%	28*
CCn1nnnc1NCc1ccc(N2CCCC2)cc1	-26%	-18%	20µM*	?	?	10*
CN(C(=O)CSc1nc(C2CCCC2)nc2c1c(=O)n(C)c(=O)n2C)c1ccccc1	24%	.	-10%	2%[59 µM]	42%[57 µM]	.
CCOC(=O)c1ccc(NC(=O)CC2Sc3ncnn3C2=O)cc1 (stereo not drawn)	-12%	-6%	7.9µM*	2.2µM*	?	0.56*	JMJD2E inh=2µM*;FDH inh=0.16µM*
Cc1nc2ccc(S(=O)(=O)N(C)CC(=O)Nc3ccc(Br)c(C)c3)cc2s1	3%	.	-12%	-5%[59 µM]	7%	.
CCN(CC)c1ccc(NC(=O)c2ccc(Br)o2)cc1	50µM*	?	45µM*	2.2µM*	?	7.1*
Cc1cccc(-n2ncc(C(=O)NCc3ccccn3)c2C2CCN(C(=O)OC(C)(C)C)CC2)c1	4%[57.1 µM]	.	-15%	25%[59 µM]	46%	.
COc1cccc(C)c1NC(=O)C(OC(=O)CNC(=O)c1ccccc1)c1ccccc1 (stereo not drawn)	.	.	-9%	.	.	.
CCn1c(COc2ccccc2)nnc1SCc1ccc(C#N)cc1	3%	5%	-4%	0%[59 µM]	37%	.
COc1ccc(/C=C/c2nc3ccccc3n2C)cc1	7%	.	36%	18%[59 µM]	76%	.
CCOc1ccc(C(=O)c2cnc3ccccc3c2N2CCN(CC)CC2)cc1	-26%	.	-32%	?	38%	?
SMILES	BAZ2B inh	L3MBTL1 inh	JMJD2A Tudor	G9a inh-1	HP1b binding inh	G9a inh-2	others
CCc1ccc(NC(=O)NCC2CCN(c3ccc(OC)cc3)C2)cc1 (stereo not drawn)	-36%	.	-34%	?	4%	0.89*
CCOCCOC(=O)c1[nH]c2c(c1C)C(=O)CC(c1ccc(N(C)C)cc1)C2 (stereo not drawn)	?	-25%	?	?	3%	?
O=C(CSc1ncn[nH]1)c1cccc([N+](=O)[O-])c1	-9%	-3%	28µM*	25µM*	12%	.	JMJD2E inh=10µM*;FDH inh=0.89µM*
CCOc1ccc(NC(=O)NCC2CCN(c3ccc(OC)cc3)C2)cc1 (stereo not drawn)	-7%	.	-34%	1µM*	-16%	1.1*
COc1ccc(NC(=O)CC2Sc3ncnn3C2=O)cc1 (stereo not drawn)	4%	11%	?	1.4µM*	2%	0.63*	JMJD2E inh=3.2µM*;FDH inh=0.28µM*
NC(=O)c1ccc(-n2nnnc2SCC(=O)c2ccc(O)c(O)c2)cc1	?	?	?	11µM*	-10%	.	JMJD2E inh=7.9µM*;FDH inh=-26%
O=C(NCCN1CCOCC1)NC1(C(F)(F)F)Oc2ccccc2O1	9%	11%	-2%	?	47%	?
CSc1nc(N)c2ncn([C@@H]3O[C@H](COP(=O)(O)OP(=O)(O)O)[C@H](O)[C@H]3O)c2n1	.	.	.	20%[12.7 µM]	.	.
Cc1cc(C)c(OCCCn2ccnc2)c(C)c1	?	4%	-24%	-12%[59 µM]	25%	.
Cc1nc2sc(C(c3ccc(Cl)cc3)N3CCN(C(=O)c4ccco4)CC3)c(O)n2n1 (stereo not drawn)	-4%	0%	-7%	-42%	21%	.
COc1ccc(S(=O)(=O)N2CCOCC2)cc1NC(=O)COC(=O)c1ccc([N+](=O)[O-])s1	.	?	-15%	.	-3%	.
O=C(c1ccc(-n2cncn2)c([N+](=O)[O-])c1)N1CCN(S(=O)(=O)c2ccc(F)c(F)c2)CC1	-1%	6%	-10%	-35%	32%	.
